Active and inactive are the calls of the source.
Legend:
[1] = small molecules captured by biotinylated probe aFSTL3 – biochemical, small-molecule microarray, fluorescence 635/667, stem cell growth factor project, primary screen (AID 1064); settings: higher = more signal;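 also: measures binding of the biotinylated anti-FSTL3 antibody to printed compounds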
[2] = binders from COS7 lysate, DM2A8 probe, primary screen, torsin A project, cell lysate, small-molecule microarray, fluorescence 635/667 (AID 1065); settings: higher = more signal, COS7 lysate expressing mutant human TOR1A
[3] = small molecules captured by biotinylated probe aFGF2 – biochemical, small-molecule microarray, fluorescence 635/667, stem cell growth factor project, primary screen (AID 1067); settings: higher = more signal;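 also: measures binding of biotinylated aFGF2 protein to printed compounds on slides; z-score merges feature fluorescence and signal-to-noise across triplicate slides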
[4] = small molecules captured by biotinylated probe aFGF10 – biochemical, small-molecule microarray, fluorescence 635/667, stem cell growth factor project, primary screen (AID 1071); settings: higher = more signal;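 also: score merges 667 nm spot intensity and signal to noise from triplicate slides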
[5] = molecular target: Neurogenic locus notch homolog protein 2 (Homo sapiens) (UniProt Q04721); assay: small molecules binding Notch2 protein – biochemical, small-molecule microarray, 635 nm fluorescence, stem cell growth factors, primary screen (AID 1073); settings: higher = more signal
[6] = molecular target: Pro-neuregulin-1, membrane-bound isoform (Homo sapiens) (UniProt Q02297); assay: small molecules binding neuregulin-1 protein – biochemical, small-molecule microarray, fluorescence 635/667, psychiatric disease protein project, primary screen (AID 1075); settings: NRG1 binding, 635 nm fluorescence, higher = more signal;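 also: score combines 667 nm spot fluorescence with signal to noise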
Chain of Pro-neuregulin-1, membrane-bound isoform (Homo sapiens) (Q02297 whole entry, looked up, the tested form may be a part, canonical isoform): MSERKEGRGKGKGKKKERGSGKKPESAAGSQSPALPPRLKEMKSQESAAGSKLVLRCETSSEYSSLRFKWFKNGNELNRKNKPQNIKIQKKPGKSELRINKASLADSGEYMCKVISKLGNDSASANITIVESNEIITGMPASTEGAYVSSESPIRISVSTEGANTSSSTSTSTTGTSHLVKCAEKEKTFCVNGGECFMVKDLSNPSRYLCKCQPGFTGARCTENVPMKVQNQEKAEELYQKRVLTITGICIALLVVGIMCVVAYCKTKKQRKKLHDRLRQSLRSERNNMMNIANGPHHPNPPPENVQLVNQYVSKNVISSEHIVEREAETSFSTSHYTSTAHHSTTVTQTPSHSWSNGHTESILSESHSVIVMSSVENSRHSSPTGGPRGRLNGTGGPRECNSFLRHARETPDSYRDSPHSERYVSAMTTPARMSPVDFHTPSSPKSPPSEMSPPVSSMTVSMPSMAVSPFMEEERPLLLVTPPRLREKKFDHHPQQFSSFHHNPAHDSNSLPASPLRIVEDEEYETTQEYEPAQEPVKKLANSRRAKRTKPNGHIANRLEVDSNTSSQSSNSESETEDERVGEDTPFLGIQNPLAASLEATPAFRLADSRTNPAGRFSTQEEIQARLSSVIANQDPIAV

[7] = system: Neuregulin-1 EGF-like domain; assay: small molecules binding NRG1 EGF domain – biochemical, small-molecule microarray, 635 nm fluorescence, primary screen (AID 1081); settings: higher = more signal;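 also: binding of the protein to compounds printed on small-molecule microarray slides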
[8] = FRG1 expression reporter modulators in myotubes – cell-based, C2C12 myotubes, firefly/Renilla luciferase, luminescence, FRG1 inhibition for FSHD, primary screen (AID 1084); settings: FRG1 promoter luciferase, higher = more signal, called active from +8 up or from −8 down
[9] = small molecules captured by biotinylated probe aFST – biochemical, small-molecule microarray, fluorescence 635/667, stem cell growth factor project, primary screen (AID 1086); settings: higher = more signal;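 also: score merges 667 nm fluorescence with signal-to-noise of each printed compound spot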
[10] = binders of probe aHhip on microarray, primary screen, stem cell growth factor project, biochemical, small-molecule microarray, fluorescence 635/667 (AID 1087); settings: higher = more signal;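 also: score merges spot fluorescence at 667nm with spot signal to noise ratio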
[11] = system: PRMT1 (protein arginine N-methyltransferase 1); assay: small molecules binding arginine methyltransferase PRMT1 – biochemical, small-molecule microarray, 635 nm fluorescence, primary screen (AID 1088); settings: higher = more signal;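 also: binding of Prmt1 protein to compounds spotted on small-molecule microarray slides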
[12] = growth effects on S. cerevisiae YJM789 – YJM789 clinical isolate, OD600, 24 h, basal, primary screen (AID 1089); settings: higher = more signal, called active from +8 up or from −8 down;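 also: growth of clinical yeast isolate S. cerevisiae YJM 789 seeded 1000 cells per well; test concentration not given here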
[13] = S. pombe growth modifiers, basal conditions – strain 972, OD600, 24 h, no modulator, primary screen (AID 1090);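 also: basal condition with compound alone and no growth modifier present; test concentration not given here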; settings: S. pombe 972 growth, higher = more signal, called active from +8 up or from −8 down
[14] = budding yeast growth modifiers under rapamycin – strain BY4716, OD600, 96 h, primary screen (AID 1091); also: test concentration not given here; settings: S. cerevisiae BY4716 + rapamycin, higher = more signal, called active from +8 up or from −8 down
[15] = molecular target: Torsin-1A-interacting protein 2 (Homo sapiens) (UniProt Q8NFQ8); assay: small molecules binding lysate-expressed LULL1 – cell lysate, human LULL1 lysate, 635/667 nm fluorescence, primary screen (AID 1092); settings: small-molecule microarray, hLULL1 lysate binding, 635 nm fluorescence; higher = more signal;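 also: probe is lysate of COS7 cells overexpressing human LULL1; score merges per-feature 667 nm fluorescence with signal-to-noise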
Chain of Torsin-1A-interacting protein 2 (Homo sapiens) (Q8NFQ8 whole entry, looked up): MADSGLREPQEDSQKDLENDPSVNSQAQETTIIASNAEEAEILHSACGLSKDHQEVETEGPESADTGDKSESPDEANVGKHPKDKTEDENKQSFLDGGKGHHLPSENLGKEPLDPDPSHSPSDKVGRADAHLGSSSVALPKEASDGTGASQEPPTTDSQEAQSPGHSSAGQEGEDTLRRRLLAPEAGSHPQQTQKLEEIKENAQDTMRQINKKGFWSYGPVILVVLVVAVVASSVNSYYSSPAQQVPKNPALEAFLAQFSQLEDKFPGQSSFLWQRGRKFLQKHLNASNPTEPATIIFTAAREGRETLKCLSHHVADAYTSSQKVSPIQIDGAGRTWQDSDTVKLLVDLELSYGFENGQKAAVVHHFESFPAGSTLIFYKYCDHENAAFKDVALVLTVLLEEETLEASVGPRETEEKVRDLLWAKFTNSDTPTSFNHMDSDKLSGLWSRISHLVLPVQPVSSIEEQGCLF

[16] = optical density change of DRC41 E. coli – strain DRC41, OD650, 24 h, E. coli filamentation project, primary screen (AID 1093);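 also: MC1000 strain lacking acrAB efflux and sulA so SOS filamentation is blocked; test concentration not given here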; settings: E. coli DRC41 growth, higher = more signal, called active from +8 up or from −8 down
[17] = probe aLefty2 binding to arrayed compounds – biochemical, biotinylated probe, 635/667 nm fluorescence, primary screen (AID 1094); settings: small-molecule microarray, higher = more signal;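 also: score merges spot fluorescence near 667 nm with spot signal-to-noise ratio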
[18] = system: Noggin (protein binding on small-molecule microarray); assay: small molecules binding Noggin protein – biochemical, 635/667 nm fluorescence, primary screen (AID 1095); settings: 635 nm fluorescence, higher = more signal;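 also: score merges 667 nm feature fluorescence with signal to noise over triplicate slides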
[19] = molecular target: Neurogenic locus notch homolog protein 3 (Homo sapiens) (UniProt Q9UM47); assay: small molecules binding NOTCH3 protein – biochemical, 635/667 nm fluorescence, primary screen (AID 1096); settings: small-molecule microarray, 635 nm fluorescence, higher = more signal
Chain of Neurogenic locus notch homolog protein 3 (Homo sapiens) (Q9UM47 whole entry, looked up): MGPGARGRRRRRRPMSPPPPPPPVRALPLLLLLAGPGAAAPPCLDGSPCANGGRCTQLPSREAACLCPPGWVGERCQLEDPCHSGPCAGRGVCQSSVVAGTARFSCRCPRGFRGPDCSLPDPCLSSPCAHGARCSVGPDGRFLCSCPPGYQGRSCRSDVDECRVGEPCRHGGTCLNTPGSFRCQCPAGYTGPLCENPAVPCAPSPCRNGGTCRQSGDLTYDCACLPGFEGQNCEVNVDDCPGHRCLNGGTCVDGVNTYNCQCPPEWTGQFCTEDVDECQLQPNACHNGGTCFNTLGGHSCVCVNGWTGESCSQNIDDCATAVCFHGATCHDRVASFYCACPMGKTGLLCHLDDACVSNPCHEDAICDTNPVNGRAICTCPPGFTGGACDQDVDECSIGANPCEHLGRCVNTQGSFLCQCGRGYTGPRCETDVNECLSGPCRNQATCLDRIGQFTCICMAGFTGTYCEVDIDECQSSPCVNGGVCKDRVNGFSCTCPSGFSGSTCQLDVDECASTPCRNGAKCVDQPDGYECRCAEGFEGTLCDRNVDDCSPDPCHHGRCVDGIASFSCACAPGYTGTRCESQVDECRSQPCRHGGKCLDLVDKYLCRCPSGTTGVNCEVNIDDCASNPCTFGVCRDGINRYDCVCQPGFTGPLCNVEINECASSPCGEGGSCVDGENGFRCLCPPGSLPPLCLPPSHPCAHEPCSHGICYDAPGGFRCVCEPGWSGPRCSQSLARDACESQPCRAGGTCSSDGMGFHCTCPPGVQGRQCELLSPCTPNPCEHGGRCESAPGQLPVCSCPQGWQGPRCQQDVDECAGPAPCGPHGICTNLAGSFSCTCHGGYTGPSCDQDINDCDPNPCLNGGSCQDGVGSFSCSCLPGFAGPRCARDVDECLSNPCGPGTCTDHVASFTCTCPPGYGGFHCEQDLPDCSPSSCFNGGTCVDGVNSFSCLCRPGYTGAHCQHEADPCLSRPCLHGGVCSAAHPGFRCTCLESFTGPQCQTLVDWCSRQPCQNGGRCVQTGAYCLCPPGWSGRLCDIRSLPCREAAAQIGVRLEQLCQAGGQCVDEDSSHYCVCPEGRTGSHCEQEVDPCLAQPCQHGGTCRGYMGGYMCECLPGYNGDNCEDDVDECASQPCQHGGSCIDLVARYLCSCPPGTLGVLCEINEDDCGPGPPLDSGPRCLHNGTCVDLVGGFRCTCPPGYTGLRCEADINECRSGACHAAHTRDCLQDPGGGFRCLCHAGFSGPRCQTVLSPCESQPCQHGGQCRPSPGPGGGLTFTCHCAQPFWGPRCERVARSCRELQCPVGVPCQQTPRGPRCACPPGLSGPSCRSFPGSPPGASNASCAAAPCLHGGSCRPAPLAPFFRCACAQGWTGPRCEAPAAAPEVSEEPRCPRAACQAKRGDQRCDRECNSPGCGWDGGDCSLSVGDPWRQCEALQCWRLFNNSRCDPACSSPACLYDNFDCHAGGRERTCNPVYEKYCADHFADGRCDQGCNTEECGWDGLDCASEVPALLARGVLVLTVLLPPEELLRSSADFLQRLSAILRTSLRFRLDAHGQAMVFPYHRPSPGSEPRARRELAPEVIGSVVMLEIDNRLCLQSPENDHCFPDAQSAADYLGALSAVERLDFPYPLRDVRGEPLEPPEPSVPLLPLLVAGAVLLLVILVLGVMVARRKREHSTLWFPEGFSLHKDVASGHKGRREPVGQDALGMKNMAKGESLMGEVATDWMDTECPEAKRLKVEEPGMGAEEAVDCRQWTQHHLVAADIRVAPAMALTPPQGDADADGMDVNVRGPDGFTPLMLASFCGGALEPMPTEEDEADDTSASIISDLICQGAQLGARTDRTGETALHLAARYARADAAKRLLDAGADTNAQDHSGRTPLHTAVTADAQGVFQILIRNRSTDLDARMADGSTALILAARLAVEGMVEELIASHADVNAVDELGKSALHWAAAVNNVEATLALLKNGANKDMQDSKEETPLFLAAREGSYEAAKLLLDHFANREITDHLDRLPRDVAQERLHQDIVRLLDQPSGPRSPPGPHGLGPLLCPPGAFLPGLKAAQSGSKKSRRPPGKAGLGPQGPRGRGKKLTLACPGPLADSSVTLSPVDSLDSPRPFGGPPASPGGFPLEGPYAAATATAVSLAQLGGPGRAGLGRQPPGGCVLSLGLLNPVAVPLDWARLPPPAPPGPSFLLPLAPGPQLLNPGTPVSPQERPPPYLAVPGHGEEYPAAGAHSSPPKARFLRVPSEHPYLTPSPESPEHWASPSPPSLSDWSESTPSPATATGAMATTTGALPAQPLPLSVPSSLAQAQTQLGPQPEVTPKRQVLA

[20] = probe aEGFR binding to arrayed compounds – biochemical, biotinylated probe, 635/667 nm fluorescence, primary screen (AID 1097); settings: small-molecule microarray, higher = more signal;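 also: probe is a biotinylated anti-EGFR antibody binding compounds printed on slides; score combines fluorescence near 667 nm and signal to noise of each spot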

| SMILES | composite z-score [1] | composite z-score [2] | composite z-score [3] | composite z-score [4] | composite z-score [5] | composite z-score [6] | composite z-score [7] | z-score [8] | composite z-score [9] | composite z-score [10] | composite z-score [11] | z-score [12] | z-score [13] | z-score [14] | composite z-score [15] | z-score [16] | composite z-score [17] | composite z-score [18] | composite z-score [19] | composite z-score [20] |
| --- | --- | --- | --- | --- | --- | --- | --- | --- | --- | --- | --- | --- | --- | --- | --- | --- | --- | --- | --- | --- |
| COc1ccc([Si](C)(C)[C@@H]2[C@@H](CC(=O)N(CCO)Cc3ccccc3)O[C@]3(C(=O)N(C)c4c(Br)cc(C)cc43)[C@H]2C)cc1 | -0.106 | -0.0018 | -0.13 | 0.33 | -0.561 | 0.679 | 0.508 | -3.19 (inactive) | -0.051 | 0.0052 | 1.37 | -0.8 (inactive) | 0.0424 (inactive) | 0.991 (inactive) | 0.214 | -1.37 (inactive) | -0.149 | 1.56 | 0.92 | -0.0978 |
| COC(=O)[C@]1(Cc2ccccc2N=[N+]=[N-])N=C(c2ccc(OCCCO)cc2)O[C@@H]1c1ccccc1 | 1.3 | 0.517 | 0.0132 | -0.152 | -0.0515 | 0.358 | 0.929 | -0.237 (inactive) | 0.182 | 0.0291 | 0.867 | 0.537 (inactive) | -1.28 (inactive) | 21.8 (active) | 2.21 | 1.06 (inactive) | 0.23 | -0.4 | -0.361 | -0.136 |
| COCCOC(=O)N1C(=O)[C@@]2(c3cc(C#Cc4ccc(OC)cc4)ccc31)[C@H](C(N)=O)[C@H]1C(=O)O[C@H](c3ccccc3)[C@H](c3ccccc3)N1[C@@H]2c1ccc(OCCO)cc1 | -0.358 | 0.562 | 0.0014 | 0.62 | 1.17 | 0.869 | 1.28 | 0.574 (inactive) | 0.512 | -0.251 | 1.53 | 2.17 (inactive) | 0.719 (inactive) | 4.88 (inactive) | 2.75 | 1.31 (inactive) | -0.0757 | 1.43 | 1.07 | 0.0251 |
| NC(=O)NCC#Cc1ccc2c(c1)[C@]1(C(=O)N2)[C@H](c2ccc(O)cc2)N2[C@H](c3ccccc3)[C@H](c3ccccc3)OC(=O)[C@H]2[C@@H]1C(=O)NC[C@H](O)c1ccccc1 | 1.38 | -1.23 | -0.132 | -1.17 | -1.17 | 0.831 | -0.18 | -0.0208 (inactive) | -0.268 | 0.172 | -0.0161 | -0.195 (inactive) | 0.207 (inactive) | -0.0001 (inactive) | -0.383 | 0.821 (inactive) | -0.0435 | -2.14 | -0.91 | -0.276 |
| C=CCC(OC(C)=O)[C@@H]1[C@@H](N(Cc2cccc3ccccc23)C(=O)Cc2ccc(F)cc2)c2cc(OCCCO)ccc2N1C(=O)Cc1ccc(OC)cc1 (stereo not given in full) | -0.449 | 0.202 | -0.116 | 0.493 | -0.045 | -0.418 | -0.424 | -1.05 (inactive) | 0.0417 | -0.191 | -0.151 | -1.18 (inactive) | 0.246 (inactive) | -0.72 (inactive) | -0.0743 | 0.802 (inactive) | -0.0137 | 0.122 | 0.159 | -0.309 |
| COc1ccc(C(=O)Nc2ccc(CN3C(=O)[C@@]4(O[C@@H](CC(=O)N5Cc6ccccc6C[C@H]5CO)[C@H]([Si](C)(C)c5ccc(OC)cc5)[C@H]4C)c4ccccc43)cc2)cc1 | -0.313 | 0.17 | 0.0275 | 0.158 | -0.0395 | 0.822 | 1.1 | -4.29 (inactive) | 0.185 | -0.173 | 1.51 | -1.8 (inactive) | 0.821 (inactive) | 1.87 (inactive) | 1.92 | 0.265 (inactive) | -0.215 | 1.61 | 1.13 | -0.0961 |
| CCCCC(=C=CC[C@H](O)c1ccccc1OCCO)C[C@H](O)c1ccccn1 | -0.0078 | 1.07 | -0.116 | -0.0673 | -0.285 | 0.466 | 0.376 | -1.38 (inactive) | 0.0552 | -0.456 | 1.13 | 0.27 (inactive) | -0.132 (inactive) | 0.0422 (inactive) | 0.0266 | 1.3 (inactive) | -0.0699 | 0.939 | 0.0956 | -0.179 |
| CC(C)(C)OC(=O)CC[C@]1(C(=O)N2CCCCC2)N=C(c2ccc(OCCCO)cc2)O[C@H]1c1ccccc1CN=[N+]=[N-] | -0.193 | 1.29 | 0.347 | 1.14 | 1.65 | 1.89 | 1.38 | -2.88 (inactive) | 0.821 | -0.574 | 1.54 | -4.42 (inactive) | -0.736 (inactive) | -0.279 (inactive) | 3.67 | 2.1 (inactive) | 0.694 | 0.743 | 1.05 | 0.314 |
| Cc1cc(C)c(C(O)C2C=CC3C(=O)N(c4ccccc4)C(=O)C3N2Nc2ccc([N+](=O)[O-])cc2)c(C)c1 (stereo not given) | 0.0096 | 0.129 | 0.0748 | 0.453 | 1.68 | 1.9 | 1.36 | -0.625 (inactive) | 1.51 | -0.223 | 1.54 | -0.695 (inactive) | 0.957 (inactive) | 2.16 (inactive) | 3.73 | 0.356 (inactive) | 0.216 | 0.525 | 1.02 | 0.0225 |
| CCOC(=O)C[C@H]1[C@H](OC(=O)Cc2ccc3c(c2)OCO3)[C@@H](NC(=O)c2ccccc2)c2cc(OCCCO)ccc2N1C(=O)c1ccc2ccccc2n1 | -0.146 | -0.183 | -0.147 | 0.352 | 0.671 | 0.485 | 0.55 | -4.6 (inactive) | 0.0323 | -0.175 | 0.4 | -2.25 (inactive) | -1.2 (inactive) | -0.433 (inactive) | 1.13 | 1.45 (inactive) | -0.0179 | 0.196 | 0.0199 | -0.147 |
